Test systems include HCT-15 colon; HT29 colon; SNB-75 CNS; SNB-19 CNS; U251 CNS; PC-3 prostate; SK-MEL-5 melanoma; UACC-62 melanoma; LOX IMVI melanoma; SK-MEL-28 melanoma.
What all share (assay): NCI-60 one-dose screen, 48 h (100 = growth as untreated, 0 = no growth, -100 = all killed)
Common to all, as to conditions: 10 µM unless noted

This is part of a sample that, as a whole, favours compounds with a hit. Of some 83,000 tested, about 20% had one in any assay.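 Step 1: grow cells in 96-well plates. Step 2: add test compound at a single concentration. Step 3: incubate 48 h. Step 4: record percent growth.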 Values without a mark were called inactive. Active and inactive are the calls of the source. The calls were made as follows: active = growth percent below 10; inactive = the rest.

Consider `O=C1c2ccccc2-c2c1c1ccncc1c(=O)n2CCCn1ccnc1`, for which the growth in the experiment with HCT-15 colon was 40.8%; in the experiment on HT29 colon, 21%; in the experiment on SNB-75 CNS, 50.3%; with SNB-19 CNS, 41.5%; in the experiment on U251 CNS, 20.4%; in the experiment on PC-3 prostate, 38%. For the same molecule, the growth in the experiment with SK-MEL-5 melanoma is 28.5%; with UACC-62 melanoma it was 39.7%; in the experiment with LOX IMVI melanoma it was 6.42% (active); with SK-MEL-28 melanoma, 88.3%.

For the molecule `O=C(NC1CCCCCC1)c1ccc2c(=O)n3c(nc2c1)CCCCC3`, the growth in the experiment with HCT-15 colon was 80.4%; with HT29 colon it was 87.3%; with SNB-75 CNS, 62.9%; in the experiment on SNB-19 CNS, 102%; with U251 CNS, 99.7%; in the experiment on PC-3 prostate, 92.2%. Further, the growth in the experiment on SK-MEL-5 melanoma is 94.9%; in the experiment on UACC-62 melanoma it was 93.6%; in the experiment with LOX IMVI melanoma, 96.1%; in the experiment on SK-MEL-28 melanoma it was 108%.

For `Cn1ccnc1C(=O)/C=C/c1ccc(C(=O)Nc2ccccc2F)cc1`, the growth in the experiment with HCT-15 colon is 14.2%; in the experiment on HT29 colon, 10.9%; with SNB-75 CNS it was 56.2%; in the experiment with SNB-19 CNS, 21.1%; in the experiment with U251 CNS, 10.5%; in the experiment on PC-3 prostate, 25.1%. Moreover, the growth in the experiment on SK-MEL-5 melanoma was 83.7%; in the experiment on UACC-62 melanoma, 37.3%; in the experiment with LOX IMVI melanoma, -41.1% (active); with SK-MEL-28 melanoma it was 59.2%.

Regarding `CCN(CC)CCCNC(=O)c1c2c(n3ccccc13)C(=O)c1ncccc1C2=O`, the growth in the experiment on HCT-15 colon was -73.6% (active); in the experiment with HT29 colon, -28.5% (active); with SNB-75 CNS it was -87.2% (active); in the experiment on SNB-19 CNS, -71.3% (active); with U251 CNS, -83.8% (active); in the experiment on PC-3 prostate it was -19.8% (active). In addition, the growth with SK-MEL-5 melanoma was -99.2% (active); in the experiment with UACC-62 melanoma, -53.8% (active); in the experiment with LOX IMVI melanoma, -71.2% (active); in the experiment with SK-MEL-28 melanoma it was 22.8%.

Take `Cc1nn(C)c2ncnc(Nc3ccccc3Br)c12`: the growth is 101% in the experiment on HCT-15 colon; 97.7% in the experiment with HT29 colon; 111% in the experiment with SNB-75 CNS; 101% in the experiment with SNB-19 CNS; 95.3% in the experiment on U251 CNS; 102% in the experiment with PC-3 prostate. In addition, the growth is 97.7% with SK-MEL-5 melanoma, 93.3% with UACC-62 melanoma, 101% with LOX IMVI melanoma and 102% in the experiment with SK-MEL-28 melanoma.

Regarding `COC(CCP(=O)(c1ccccc1)c1ccccc1)(C(=O)c1ccccc1)c1ccccc1` (stereo not given), the growth is 52.6% in the experiment on HCT-15 colon; 57.5% in the experiment with HT29 colon; 84.9% in the experiment on SNB-75 CNS; 71.6% with SNB-19 CNS; 71.3% with U251 CNS; -46.2% (active) with PC-3 prostate. The growth is 34.3% with SK-MEL-5 melanoma, 53.8% in the experiment on UACC-62 melanoma, 64.6% in the experiment with LOX IMVI melanoma and 89.1% with SK-MEL-28 melanoma.

As for `COc1ccc(N/N=C/c2ccc3c(c2)Sc2ccccc2N3C)cc1`, the growth with HCT-15 colon was 84.5%; in the experiment with HT29 colon, 98.6%; in the experiment on SNB-75 CNS it was 73.5%; in the experiment on SNB-19 CNS, 81.1%; in the experiment with U251 CNS it was 63.9%; with PC-3 prostate, 44.4%. Also, the growth in the experiment on SK-MEL-5 melanoma is 77%; in the experiment with UACC-62 melanoma, 10.8%; with LOX IMVI melanoma it was 28.1%; in the experiment on SK-MEL-28 melanoma, 100%.

Take `CC(=O)c1c(/C=C/c2ccc(C)cc2)c2ccccc2[nH]c1=O`: the growth in the experiment with HCT-15 colon is 102%; with HT29 colon, 105%; in the experiment on SNB-75 CNS, 73.7%; in the experiment on SNB-19 CNS, 73.5%; in the experiment on U251 CNS, 86%; with PC-3 prostate it was 81.2%. The growth in the experiment on SK-MEL-5 melanoma was 95.9%; in the experiment with UACC-62 melanoma, 80.7%; in the experiment with LOX IMVI melanoma it was 84.7%; in the experiment on SK-MEL-28 melanoma, 110%.

With `N#Cc1nn(-c2ccccn2)c(N)c1C#N`, the growth in the experiment with HCT-15 colon is 102%; in the experiment on HT29 colon it was 86.4%; in the experiment with SNB-75 CNS, 87.3%; with SNB-19 CNS, 101%; in the experiment on U251 CNS it was 103%; in the experiment with PC-3 prostate, 95.4%. Besides, the growth with SK-MEL-5 melanoma was 104%; with UACC-62 melanoma, 99.1%; in the experiment on LOX IMVI melanoma, 101%; in the experiment on SK-MEL-28 melanoma, 105%.

Consider `CC(C)(C)n1cc(-c2ccnc(NCCNS(=O)(=O)c3ccc(C(F)(F)F)cc3)c2)c(-c2ccccc2)n1`, for which the growth is 75.6% in the experiment on HCT-15 colon; 53.7% in the experiment with HT29 colon; 80.9% with SNB-75 CNS; 101% in the experiment on SNB-19 CNS; 75.4% in the experiment with U251 CNS; 65.8% in the experiment on PC-3 prostate. The growth is 80.7% in the experiment on SK-MEL-5 melanoma, 80.9% with UACC-62 melanoma, 93.1% in the experiment on LOX IMVI melanoma and 100% with SK-MEL-28 melanoma.

On to `CCCn1cnc2c(c1=N)C(c1ccc(Cl)cc1)c1sc3c(F)cccc3c1O2` (stereo not given), for which the growth in the experiment on HCT-15 colon is 40.9%; in the experiment with HT29 colon, 20.8%; in the experiment on SNB-75 CNS it was 90.2%; in the experiment with SNB-19 CNS, 87.5%; with U251 CNS, 59.8%; in the experiment on PC-3 prostate it was 65.8%. In addition, the growth in the experiment with SK-MEL-5 melanoma is 63.7%; in the experiment with UACC-62 melanoma, 85.4%; in the experiment on LOX IMVI melanoma, 82.3%; with SK-MEL-28 melanoma it was 80.1%.

On to `CCCc1cc(CCC)n2nc(N)nc2n1`, for which the growth with HCT-15 colon is 107%; in the experiment on HT29 colon, 108%; in the experiment with SNB-75 CNS, 95.6%; in the experiment on SNB-19 CNS it was 113%; with U251 CNS it was 110%; in the experiment on PC-3 prostate it was 96.9%. Besides, the growth with SK-MEL-5 melanoma was 107%; in the experiment on UACC-62 melanoma, 111%; with LOX IMVI melanoma, 105%; in the experiment on SK-MEL-28 melanoma, 105%.

Take `C=C(C)[C@@H]1CC[C@]2(COC(=O)c3cccnc3)CC[C@]3(C)[C@H](CC[C@@H]4[C@@]5(C)CCCN(C(=O)c6cccnc6)C(C)(C)[C@@H]5CC[C@]43C)[C@@H]12`: the growth is 24.9% in the experiment with HCT-15 colon; 32.3% with HT29 colon; 53.3% in the experiment on SNB-75 CNS; 47.1% in the experiment with SNB-19 CNS; 25.6% in the experiment with U251 CNS; 14.6% with PC-3 prostate. For the same molecule, the growth in the experiment on SK-MEL-5 melanoma is 2.5% (active); with UACC-62 melanoma it was 28.4%; in the experiment on LOX IMVI melanoma, 21.3%; in the experiment on SK-MEL-28 melanoma, 51.3%.

These data come from PubChem BioAssay (NCI).
